70 molecules from ChEMBL document CHEMBL3988442, “University of Dundee, Small-Polar-MMV Screening Library” (2021) can be followed below.

The experiment deals with Leishmania donovani. The experiment is described as follows: Leishmania intramacrophage assay. Format: functional, organism-based. On the set-up: scale not given: in the data most compounds retested in dose-response had high values.

Among all 69,000 compounds or so, about 1,000 (1.4%) showed an effect of 50% or more. The list comes from a sample in which strong results are over-represented; it also holds similar structures and randomly drawn compounds.

On to `CN(CCO)C(=O)Nc1ccn(-c2cccc(C(F)(F)F)c2)n1`, for which the “Percent Effect” value (30.3 µM, […]) is reported as 13.55%.
`Cc1nc2n(n1)CC(NCc1csc(-c3ccsc3)n1)CC2` (stereo not given): the “Percent Effect” value (30 µM) was 1.329%.
`O=C(NC[C@H]1OC[C@@H](NC2COC2)[C@@H]1O)c1cccs1`: under “30.3 µM, […]”, the “Percent Effect” value turned out to be 17.79%.
For `Cc1ccc2c(c1)C(=O)NCC1(CCN(C(=O)c3cc(C)no3)CC1)O2`, where the note is “30.3 µM, […]”, the “Percent Effect” value was determined as 77.82%.
Still for that read-out and setting: then `Cc1ccc2c(c1)C(=O)NCC1(CCN(C(=O)c3ccnn3C)CC1)O2`, with 23.56%; and `Cc1ccc2c(c1)C(=O)NCC1(CCN(C(=O)c3ccccn3)CC1)O2`, with 39.06%; and `Cc1cccc(C)c1OC1CN(C(=O)C2CC(=O)N(C(C)(C)C)C2)C1` (stereo not given), with 48.27%.
The same measure, in the same setting: then `CN1C(=O)C(c2ccccc2)CC12CCN(CCN)CC2` (stereo not given), with 16.5%.
Same read-out and setting: the result for `CCc1cc(NCCCOC2CCN(C)CC2)ncn1` reads -6.301%.
Take `CCc1cc(NCCCN(C)C2CCCC2)ncn1`: the “Percent Effect” value (30.3 µM, […]) is listed as 22.72%.
In the case of `CCc1cc(NCCCOC2CCCC2)ncn1`, for the setting “30.3 µM, […]”, the “Percent Effect” value is 51.18%.
Consider `Cn1ccc(CN2CCC3(CCCN3CC3CC3)CC2)n1.O=C(O)C(F)(F)F.O=C(O)C(F)(F)F`, for which the “Percent Effect” value (30.3 µM, […]) is 41.38%.
On the same count and under the same terms, the result for `O=C(CC1CN(Cc2ccccc2)CCO1)NC1CCSCC1` (stereo not given) reads 18.94%.
`Cc1ccc(CC(=O)N(C)CC2(O)CCN(c3ccccn3)C2)s1` (stereo not given): the “Percent Effect” value (30 µM, 30.03 µM) is given as 24.75%.
With `CC(=O)c1cnc(NCCN2CCCC(c3ccccc3)C2)nc1C` (stereo not given), the “Percent Effect” value (30.3 µM, […]) is given as -39.73%.
In the case of `O=C(C1COCCO1)N1CCN(CC(F)(F)F)c2ccccc21` (stereo not given), the “Percent Effect” value (30.3 µM, […]) was 56.8%.
Same read-out and setting: the result for `O=C(C1CCCOC1)N1CCN(CC(F)(F)F)c2ccccc21` (stereo not given) reads -20.84%; that for `O=C(C1CCOC1)N1CCN(CC(F)(F)F)c2ccccc21` (stereo not given), 25.18%; that for `CC(C)(C)c1cc(CN2C[C@@H]3CC[C@H](C2)N(Cc2ccccn2)C3)n[nH]1`, 9.516%.
Same read-out and setting: the result for `CC(C)(C)c1cc(CN2C[C@H]3CC[C@@H]2CN(Cc2cscn2)C3)n[nH]1` reads 99.99%; that for `CC(C)Cc1cc(CN2C[C@H]3CC[C@@H]2CN(Cc2cscn2)C3)n[nH]1`, 2.738%.
With `CCCc1n[nH]c(C2CN(C(=O)c3ccco3)CCO2)n1` (stereo not given), for the setting “30 µM, 30.03 µM”, the “Percent Effect” value came to 22.5%.
In the case of `Cc1nc2c(c(NCCCN3CCOCC3)n1)CCN(C)C2`, under “30.3 µM, […]”, the “Percent Effect” value amounted to 22.12%.
On the same count and under the same terms, then `Cc1nc2c(c(NCCN3CCOCC3)n1)CCN(C)C2`, with 32.47%.
Same read-out and setting: then `CCN(CC)CCCNc1nc(C)nc2c1CCN(C)C2.O=C(O)CC(O)(CC(=O)O)C(=O)O`, with 53.93%; and `Cc1nccc([C@H]2C[C@@H]3CCN(C(=O)c4c(C)noc4C)C[C@H]3O2)n1`, with 16.88%.
Same read-out and setting: the result for `Cc1ccccc1OCCSc1nnc(CC2CCS(=O)(=O)C2)n1C` (stereo not given) reads 22.12%.
`COCc1cc(N2CCOC(c3ccc(F)cc3)C2)ncn1` (stereo not given): the “Percent Effect” value (30.3 µM, […]) is listed as -18.01%.
On the same count and under the same terms, the result for `COCc1cc(N2CCOC(c3ccc(Cl)c(Cl)c3)C2)ncn1` (stereo not given) reads 54.26%.
On the same count and under the same terms, the result for `COCc1cc(N2CCOC(c3ccc(Cl)cc3)C2)ncn1` (stereo not given) reads 15.44%; that for `CCCOC1CCCN(Cc2nc(-c3ccc(F)cc3F)oc2C)C1` (stereo not given), -16.44%; that for `COCc1ncn(Cc2nc(-c3ccc(OC)cc3F)oc2C)n1`, -35.79%.
On to `COc1ccc(-c2nc(CN3CCCC(OC)C3)c(C)o2)c(F)c1` (stereo not given), for which the “Percent Effect” value (30.3 µM, […]) was determined as 76%.
On the same count and under the same terms, then `COc1cccc(CN(C(=O)Nc2nncs2)C2CCC(O)CC2)c1` (stereo not given), with 1.528%; and `O=C1NC2(CCN(C(=O)c3ccnnc3)CC2)CC1c1ccccc1` (stereo not given), with 21.04%; and `CCCN1CCC(Cc2noc(-c3cccnc3OC)n2)CC1`, with 57.42%.
Same read-out and setting: the result for `COC(=O)c1cccc(-c2nc(CC3CCN(C)CC3)no2)c1` reads 10.91%.
The same measure, in the same setting: then `CCCN1CCC(Cc2noc(-c3cc4cccnc4nc3C)n2)CC1`, with 32.81%; and `CCCN1CCC(Cc2noc(-c3ncccc3C)n2)CC1`, with 17.75%.
With `CC(=O)c1ccccc1-c1nc(CC2CCN(C)CC2)no1`, for the setting “30.3 µM, […]”, the “Percent Effect” value stood at 87.64%.
For `CN1CCC(Cc2noc(-c3cccc4c3OCC4)n2)CC1`, the “Percent Effect” value (30.3 µM, […]) was found to be 31.67%.
Consider `CSCc1noc(CNC(=O)C2CCN(C3CCCCC3)CC2)n1`, for which, under “30.3 µM, […]”, the “Percent Effect” value stood at 24%.
Still for that read-out and setting: then `Cc1noc(C)c1CN(C)c1ncnc2ccccc12`, with 12.67%; and `CC(Cn1cc(Br)cn1)C(=O)Nc1ccc(Cl)cn1` (stereo not given), with -88.88%.
Consider `CC(C)c1nc(C2CCCN(C(=O)CCn3cncn3)C2)no1` (stereo not given), for which, for the setting “30 µM”, the “Percent Effect” value came out at 13.68%.
For `O=C(Cc1ccc(F)cc1)NCCNc1cc(N2CCCC2)ncn1`, the “Percent Effect” value (30.3 µM, […]) is -9.653%.
Take `CCN1CC(COC(=O)c2ccc(N(C)C)cc2F)CC1=O` (stereo not given): the “Percent Effect” value (30.3 µM, […]) is 23.8%.
Still for that read-out and setting: the result for `CCN1CC(COC(=O)c2ccc(Br)cc2F)CC1=O` (stereo not given) reads 87.43%.
Still for that read-out and setting: the result for `CCN1CC(COC(=O)c2cc(Br)ccc2F)CC1=O` (stereo not given) reads -7.569%.
Same read-out and setting: the result for `COc1ccccc1CC(=O)N1CCCC1Cn1nc(C)cc1C` (stereo not given) reads 13.95%; that for `O=C1O[C@@H]2CN(Cc3cccc(O)c3)C[C@@H]2N1CCCN1CCOCC1`, 8.802%.
For the molecule `CCOc1ccc(Cl)c(C(=O)NC)n1`, where the note is “30 µM”, the “Percent Effect” value was 10.53%.
As for `O[C@@H]1C[C@@H](c2nc(-c3ccccc3)no2)N(CC2CCCCC2)C1`, the “Percent Effect” value (30.3 µM, […]) was 18.41%.
Turning to `COc1ccnc(CN(C)C(=O)CSc2nnc(N)s2)c1`, under “30.3 µM, […]”, the “Percent Effect” value stood at 23.55%.
The same measure, in the same setting: the result for `CCn1ccc(CN(C)C(=O)CSc2nnc(N)s2)n1` reads 54.38%; that for `COc1ccc(CN(C)C(=O)CSc2nnc(N)s2)c(OC)c1OC`, 28.05%.
With `CC(C(=O)N1CCCCC1)N1CCN(c2ncc(Cl)cn2)CC1` (stereo not given), the “Percent Effect” value (30.3 µM, […]) was 6.463%.
`Cc1cc(S(=O)(=O)N2CCC(S(C)(=O)=O)C2)ccc1F` (stereo not given): under “30.3 µM, […]”, the “Percent Effect” value is on record as 24.83%.
The same measure, in the same setting: the result for `CS(=O)(=O)C1CCN(S(=O)(=O)c2ccc(F)c(F)c2)C1` (stereo not given) reads 54.9%; that for `CS(=O)(=O)C1CCN(S(=O)(=O)c2ccc(F)c(F)c2)CC1`, -2.266%; that for `O=C(NCc1ccccn1)N1CC=C(c2ccccc2)CC1`, 1.233%.
On the same count and under the same terms, then `CCN(C)CC(=O)N1CCC(c2cc(N3CCOCC3)nc(C)n2)CC1`, with -5.475%; and `Cc1nc(CCN)cc(N2CCC(O)(c3ccccc3)C2)n1` (stereo not given), with 11.63%; and `Cc1nc(CCN)cc(N2CCC(O)(c3ccc(Cl)cc3)CC2)n1`, with 77.75%.
For `Cc1nc(N)nc(N2CCOc3ccc(CO)cc3C2)c1C`, the “Percent Effect” value (30.3 µM, […]) is -5.312%.
The same measure, in the same setting: the result for `Cc1nc(CN)cc(N2CCC(O)(c3ccc(Cl)cc3)CC2)n1` reads -13.57%; that for `COc1ccc(C(=O)N2CCN(c3cc(CCN)nc(C)n3)CC2)cc1`, 0.4639%.
Same read-out and setting: the result for `Cc1nc(C2CCNCC2)cc(N2CCOc3ccccc3C2)n1` reads 38.29%; that for `Cc1nc(CCN)cc(N2CCOc3ccc(Cl)cc3C2)n1`, 63.66%.
Same read-out and setting: then `Cc1nc(C2CCN(C)CC2)cc(N2CCOc3ccc(Cl)cc3C2)n1`, with 85.22%.
